HER2 expr 66K = inhibitors of human Her2 kinase expression; P04626; SKBR-3 HER2 protein level, AlphaScreen, 18-24 h; hits give low values; HER2 level % of control, % at 10 µM; 0.69% of 65,000 active; AID 645;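 active = HER2 level under 5% of the carrier-only control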;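 also: 100% = DMSO carrier and 0% = 500 nM PU-H71 HSP90 inhibitor; lower value means stronger loss of Her2 protein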
M1 antag = antagonists of rat M1 muscarinic receptor. CHO-M1 cells, Fluo-4 calcium, ACh EC80 antagonist mode; hits give low values. P08482. B-score at 10 µM. 3.4% of 64,000 active;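 active = calcium fluorescence response, raw or row-and-column corrected B-score, differing from the plate sample mean either way at a set confidence level, mostly lower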
M1 ag = activates the M1 muscarinic receptor; AID 626; B-score at 10 µM; 3% of 64,000 active; CHO-M1 cells, Fluo-4 calcium fluorescence, agonist mode; hits give high values;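 active = fluorescence rise, raw or as B-score row- and column-corrected plate score, outside the 99.7% band of its plate's samples, either direction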
PLAP activator = human PLAP activation. purified PLAP enzyme, luminescent substrate read-out; hits give high values. AID 696. activation fold at 20 µM. 1.2% of 96,000 active; in the data active = activation fold above about 2
Target sequence (P05187 whole entry, looked up): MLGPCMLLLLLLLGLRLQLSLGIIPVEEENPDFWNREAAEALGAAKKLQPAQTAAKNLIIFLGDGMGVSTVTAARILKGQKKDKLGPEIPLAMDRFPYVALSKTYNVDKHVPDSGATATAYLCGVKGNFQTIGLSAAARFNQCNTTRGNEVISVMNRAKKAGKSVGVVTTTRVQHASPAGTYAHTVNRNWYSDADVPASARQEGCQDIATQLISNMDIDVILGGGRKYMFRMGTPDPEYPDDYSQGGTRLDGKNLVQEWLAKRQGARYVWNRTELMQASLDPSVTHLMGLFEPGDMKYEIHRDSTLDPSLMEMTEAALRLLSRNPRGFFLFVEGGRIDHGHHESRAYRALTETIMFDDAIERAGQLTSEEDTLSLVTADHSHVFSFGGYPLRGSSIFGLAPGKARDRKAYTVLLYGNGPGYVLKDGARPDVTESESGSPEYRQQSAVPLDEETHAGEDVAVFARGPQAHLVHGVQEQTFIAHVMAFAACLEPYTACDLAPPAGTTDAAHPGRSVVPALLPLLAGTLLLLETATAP
Cav3 T inh = human Cav3.2 channel inhibition, primary screen | O95180 | AID 449739 | Cav3.2-expressing cells, Fluo-4 calcium fluorescence FDSS; hits give low values | 4% of 100,000 active | B-score at 10 µM;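 active = single-dose well whose peak fluorescence ratio is a statistical outlier from its plate by either plate-standardised score or position-corrected B-score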
Starred values were filed as active, the others as inactive; . = no result given. Shown are actives, neighbours in structure and some others; about 7.9% of the full set was active somewhere.

SMILES	HER2 expr 66K	M1 antag	M1 ag	PLAP activator	Cav3 T inh
COc1cc(NS(=O)(=O)c2ccc(Br)s2)cc(OC)c1	90	-0.16	0.066	1.2	-5.8*
N#CC(C(=O)NC1CCCCC1)c1nc2ccccc2nc1N1CCCCC1 (stereo not given)	88	-1	49*	.	.
Fc1cccc(CN2CCN(c3ncccn3)CC2)c1	93	.	.	1	-1
Cc1ccc(NC(=O)/C(=C\c2ccccc2)NC(=O)/C=C/c2ccccc2)cc1	.	.	.	1	-4.9*
CCOc1ncccc1C(=O)OCc1cc(=O)n2c(n1)sc1ccccc12	98	-0.19	0.021	.	.
CCCCCn1c(=NC(C)=O)c(C#N)cc2c(=O)n3cccc(C)c3nc21	94	0.039	5.3*	.	.
O=C1CC2(CCCC2)Oc2ccccc21	.	.	.	.	0.99
CCCCOc1ccc(CNC(=O)NS(=O)(=O)c2ccc(OCC)cc2)cc1	.	.	.	1.5	-7.4*
O=c1cc(-c2ccccc2)[nH]n1-c1ccc([N+](=O)[O-])cc1	.	.	.	0.9	-4*
Cc1cc(C)cc(OCC(=O)Nc2ccc(F)cc2)c1	.	.	.	0.9	-1
COc1ccc(C(NC(=O)/C=C\c2ccco2)c2ccc(OC)c(OC)c2)cc1 (stereo not given)	.	.	.	1	-1.1
Nc1cc(-c2cccc(F)c2)nn1S(=O)(=O)c1cccc2nsnc12	86	-0.64	-0.0022	.	-5.2*
CCc1ccc(C(=O)Nc2cc3c(cc2Cl)OCCCO3)cc1	.	.	.	0.9	-0.91
Cc1ccc(-c2csc(NC(=O)c3cccc(N4C(=O)CCC4=O)c3)n2)o1	94	-0.33	2.6	.	-5.2*
CCCSc1nc(NCc2ccco2)c2c3c(sc2n1)COC(C)(C)C3	.	.	.	1	-5.6*
CCC1(C)Cc2c(sc3c2c2ncnn2c2nnc(SCC(=O)NCc4ccco4)n32)CO1 (stereo not given)	57	-1.2	-0.53	1	3.7*
O=C1c2cccc3c(N4CCCCC4)ccc(c23)C(=O)N1CCO	.	.	.	0.8	-6.1*
CC1CCc2sc(C(=O)NCc3ccc(F)cc3)cc2C1 (stereo not given)	.	.	.	0.8	-2
CCCN(Cc1cc2ccc(C)cc2[nH]c1=O)S(=O)(=O)c1ccccc1	.	.	.	1.1	-0.9
CCn1c(SCc2nc(-c3ccccc3)no2)nc2ccccc21	92	0.045	-0.69	1	-3.4*
O=C(NC1=NC2CCCCC2N1)c1ccccc1 (stereo not given)	106	0.16	0.053	0.8	0.27
CC1CCN(C(=O)COC(=O)[C@H](C)NS(=O)(=O)/C=C/c2ccccc2)CC1	.	.	.	1.4	-5.9*
CCn1cc(S(=O)(=O)CC(=O)NC2CCCCC2)c2ccccc21	63	3.2*	1.1	1	0.98
Cn1c2c(c(=O)n(C)c1=O)C1c3cc(Cl)ccc3OCC1CO2 (stereo not given)	.	.	.	1.3	-0.14
CCOc1cc(CN2CCN(c3cccc(C(F)(F)F)c3)CC2)ccc1OC	.	.	.	1.7	-4.4*
SMILES	HER2 expr 66K	M1 antag	M1 ag	PLAP activator	Cav3 T inh
CC(Sc1nnc(-c2cccs2)n1Cc1ccccc1)C(=O)NCc1ccc2c(c1)OCO2 (stereo not given)	.	.	.	1.5	-4.4*
O=C(CSc1nc2scc(-c3ccco3)c2c(=O)n1-c1ccccc1)NCC1CCCO1 (stereo not given)	118	0.18	-0.099	1.4	-2.9
CCc1ccccc1NC(=O)C1C(c2ccccc2)C1(Cl)Cl (stereo not given)	.	.	.	0.8	-7.6*
O=C(c1ccc2c(=O)n(C3CCCC3)c(=S)[nH]c2c1)N1CCc2ccccc21	.	.	.	1	-4.6*
Cc1ccccc1OCCCC(=O)Nc1ccc(Br)cc1	.	.	.	0.8	-0.84
COc1cc(C)c(Br)cc1S(=O)(=O)N1CCCC1	92	0.83	0.72	1	-0.51
O=C(CSc1nnc(-c2cccnc2)n1Cc1ccco1)NCc1ccc2c(c1)OCO2	124	0.33	0.072	1.2	0.35
COc1cccc(-n2c(Cc3cc(=O)[nH]c(=O)[nH]3)nnc2SCC(=O)N2CCCCC2)c1	94	-0.019	-0.28	1	-0.16
Nc1nonc1C(=O)NCCNCc1ccccc1OCc1ccccc1F	93	-0.054	-1.6	1.5	-6.1*
Cc1cccc(C)c1NC(=O)CSCc1cccc(CSCC(=O)Nc2c(C)cccc2C)n1	.	.	.	0.8	0.26
CC(C)C(=O)NCCSc1c[nH]c2ccccc12	.	.	.	1	2.8
O=C(NNC(=S)NC(=O)c1cccnc1)c1ccc(Cl)cc1	.	.	.	1.9	-2.7
CCNC(=S)N(Cc1ccc2c(c1)OCO2)C1CC(=O)N(c2ccc(F)cc2)C1=O (stereo not given)	.	.	.	1	-7.1*
Cc1ccc(OCc2nc(-c3ccccn3)n[nH]2)cc1	.	.	.	2.6*	0.39
C[N+]1(C)CCCC(OC(=O)C(O)(c2ccccc2)c2ccccc2)C1 (stereo not given)	.	.	.	.	-4.5*
CSc1ncc(Cl)c(C(=O)C(C#N)c2nc3c(C)cc(C)cc3c(=O)[nH]2)n1 (stereo not given)	81	-0.25	-0.86	.	-7*
Cc1cc(C)nc(Nc2n[nH]c(-c3ccc(N)cc3)n2)n1	.	.	.	2.4*	0.39
O=C(CCn1[nH]c(=O)c2ccccc2c1=O)OC1CCCCC1	-24*	0.2	-0.97	1.1	-0.11
CSCc1cc(N2CCOCC2)nc(SCc2ccc(Cl)c(Cl)c2)n1	.	.	.	1.3	-3.7
COc1ccccc1C1CC(c2ccc(Cl)cc2)Nc2ncnn21 (stereo not given)	91	-0.33	1.2	1.1	-2.6
C[C@@H](O)C1NC(=O)[C@H](CCCCN)NC(=O)c2cc([N+](=O)[O-])cc(I)c2NCCC[C@@H](C(N)=O)NC1=O (stereo not given in full)	.	.	.	.	0.31
COc1ccc(OC)c(S(=O)(=O)N2CCC(C(=O)N3CCc4ccccc4C3)CC2)c1	102	0.029	1.5	1.8	-2.4
Cc1nc2sc(C(c3ccco3)N3CCN(C(c4ccccc4)c4ccccc4)CC3)c(O)n2n1 (stereo not given)	83	0.18	-0.61	1.6	-5.4*
CCc1nc(SCC(=O)c2cc(C)ccc2C)n[nH]1	120	0.016	0.72	2.3*	0.078
CC1CCCN(c2nc3c(c(=O)[nH]c(=O)n3C)n2Cc2ccccc2Cl)C1 (stereo not given)	45	0.089	1.1	1.6	-6.1*
SMILES	HER2 expr 66K	M1 antag	M1 ag	PLAP activator	Cav3 T inh
COc1c(C(CC(C)C)OC(C)=O)ccc2c1C(=O)OCc1cc(C)cc(O)c1O2 (stereo not given)	.	.	.	.	-3.8*
O=C(CC1SC(=Nc2ccccc2)N(CCCCO)C1=O)NCc1ccccc1 (stereo not given)	111	0.36	0.044	1.3	0.18
CCN(CC)c1ccc(-c2nc3cnccn3c2NC2CCCC2)cc1	.	.	.	1.3	-6.2*
COc1ccc(C2C=C(c3ccc(Br)cc3)Nc3nc(N4C(=O)CCC4=O)nn32)cc1 (stereo not given)	59	0.25	21*	1.9	.
COc1ccccc1C(c1nnnn1Cc1ccccc1)N1CCN(c2nc3ccccc3s2)CC1 (stereo not given)	96	0.39	-0.034	1.5	-4.2*
O=C(NC1CCCC1)C(c1ccsc1)N(Cc1ccco1)C(=O)Cc1cccs1 (stereo not given)	108	-0.91	1.2	1	-6.9*
CC1CCCC/C1=N\NS(=O)(=O)c1ccc(Br)cc1 (stereo not given)	.	.	.	1.2	-2

Source: PubChem BioAssay (several laboratories)
